Measured values from the supplement of paper PMC6607015.
Where a name gives a salt, the structure may show the parent alone.

Columns and labels:
Details in all cases: compound concentration in added solution (µM; 5 µl added to 20 µl cells): 10; 18 h
A431 [1] = assay: LBPA endosome anti-LBPA integrated intensity (sum per cell), Z-score; higher = more LBPA staining
How it was run: (§1)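 Four 20× images per well were taken of HeLa MZ or A431 cells that had been seeded at 3,500 per well in 20 µl onto 5 µl of 10 µM compound solution in duplicate 384-well imaging plates. Before imaging, cells were incubated 18 h, fixed in 4% PFA and stained with 6C4 anti-LBPA antibody, filipin, propidium iodide and CellTracker green. Values are Z-scores normalised in AcuityXpress from MetaXpress-derived per-cell integrated LBPA or filipin intensity, either whole-cell or within LBPA endosomes.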

HeLa MZ [2] = assay: as above
How it was run: as §1

A431 [3] = assay: whole-cell filipin (free cholesterol) integrated intensity, Z-score; higher = more cholesterol staining
How it was run: as §1

HeLa MZ [4] = assay: as above
How it was run: as §1

A431 [5] = assay: filipin (cholesterol) integrated intensity within LBPA endosomes, Z-score; higher = more cholesterol in LBPA endosomes
How it was run: as §1

HeLa MZ [6] = assay: as above
How it was run: as §1

Row | Structure (SMILES) | LBPA endosome anti-LBPA integrated intensity (z-score) (A431 [1]) | LBPA endosome anti-LBPA integrated intensity (z-score) (HeLa MZ [2]) | whole-cell filipin (z-score) (A431 [3]) | whole-cell filipin (z-score) (HeLa MZ [4]) | filipin (z-score) (A431 [5]) | filipin (z-score) (HeLa MZ [6])
1 | CO/N=C(\C(=O)N[C@@H]1C(=O)N2C(C(=O)O)=C(COC(N)=O)CS[C@H]12)c1ccco1 [Cefuroxime sodium salt] | -0.467 | -0.812 | -0.402 | 0.0343 | -0.419 | -0.472
2 | C=CCN1CCCC1CNC(=O)c1cc2nn[nH]c2cc1OC (centres undefined) [Alizapride HCl] | -0.413 | 0.636 | -0.622 | -0.69 | -0.538 | -0.182
3 | O=C(O)c1cn(C2CC2)c2cc(N3CCNCC3)c(F)cc2c1=O [Ciprofloxacin hydrochloride hydrate] | -0.633 | -0.847 | -0.925 | -0.971 | -0.579 | -0.519
4 | CCCN(CCC)C(=O)C(CCC(=O)O)NC(=O)c1ccccc1 (centres undefined) [Proglumide] | -0.629 | -1.36 | -1.22 | -0.766 | -0.53 | -0.607
5 | Cc1cccc(C)c1OCC(C)N (centres undefined) [Mexiletine hydrochloride] | -0.572 | -0.935 | -0.883 | -0.901 | -0.495 | -0.576
6 | CC(C(=O)O)c1ccc(C(=O)c2cccs2)cc1 (centres undefined) [Suprofen] | -0.328 | 0.404 | 0.0494 | 0.84 | -0.289 | -0.21
7 | COc1cc(N)c(Cl)cc1C(=O)NC1CCN(Cc2ccccc2)CC1 [Clebopride maleate] | 0.365 | 2.01 | -0.171 | 0.217 | 0.0875 | 0.539
8 | OCCOCCN1CCN(C2=Nc3ccccc3Sc3ccccc32)CC1 [Quetiapine] | -0.603 | 0.201 | -0.454 | -0.549 | -0.515 | -0.0994
9 | C=CCOC(Cn1ccnc1)c1ccc(Cl)cc1Cl (centres undefined) [Enilconazole] | -0.206 | -0.741 | 0.571 | 0.192 | -0.128 | -0.352
10 | CC(C)c1c(C(=O)Nc2ccccc2)c(-c2ccccc2)c(-c2ccc(F)cc2)n1CC[C@@H](O)C[C@@H](O)CC(=O)O [Atorvastatin] | -0.737 | -0.992 | -0.0189 | -0.402 | -0.543 | -0.45
11 | Cc1onc(-c2ccccc2)c1C(=O)N[C@@H]1C(=O)N2[C@@H]1SC(C)(C)[C@@H]2C(=O)O [Oxacillin sodium] | -0.391 | 0.32 | -0.277 | -0.0335 | -0.382 | -0.445
12 | CCOC(=O)[C@H](CCc1ccccc1)N[C@H]1CCc2ccccc2N(CC(=O)O)C1=O [Benazepril HCl] | -0.544 | -0.517 | -0.676 | -0.703 | -0.597 | -0.712
13 | Cc1[nH]c(=O)c(C#N)cc1-c1ccncc1 [Milrinone] | -0.393 | 0.29 | -0.171 | -0.0695 | -0.351 | -0.372
14 | NNCCc1ccccc1 [Phenelzine sulfate] | -0.403 | -0.966 | -0.414 | -0.115 | -0.439 | -0.425
15 | Cn1c(=O)c2c(ncn2C)n(C)c1=O [Caffeine] | -0.331 | -0.197 | -0.0359 | 0.547 | -0.318 | -0.108
16 | Clc1ccc(COC(Cn2ccnc2)c2ccc(Cl)cc2Cl)cc1 (centres undefined) [Econazole nitrate] | 0.0817 | 1.63 | 0.484 | 0.898 | -0.0604 | 0.606
17 | CCCc1ncc(C[n+]2ccccc2C)c(N)n1 [Amprolium hydrochloride] | -0.558 | -1.09 | -0.581 | -0.0131 | -0.483 | -0.419
18 | CC(=O)OCC(=O)[C@@]1(OC(C)=O)[C@@H](C)C[C@H]2[C@@H]3C[C@H](F)C4=CC(=O)C=C[C@]4(C)[C@@]3(F)[C@@H](O)C[C@@]21C [Diflorasone Diacetate] | -0.283 | -0.262 | -0.254 | -0.816 | -0.354 | -0.539
19 | C[C@]12CCC(=O)C=C1C=C[C@@H]1[C@@H]2CC[C@@]2(C)[C@H]1CC[C@@]21CCC(=O)O1 [Canrenone] | -0.209 | 1.1 | 0.452 | 1.37 | -0.0815 | 0.168
20 | Nc1ccc(S(=O)(=O)Nc2cnc3ccccc3n2)cc1 [Sulfaquinoxaline sodium salt] | -0.491 | -0.359 | -0.235 | -0.279 | -0.43 | -0.432
21 | COC(=O)C1=C(C)NC(C)=C(C(=O)OCCN(C)Cc2ccccc2)C1c1cccc([N+](=O)[O-])c1 (centres undefined) [Nicardipine hydrochloride] | 1.9 | 0.904 | 1.24 | -0.142 | 1.79 | 0.881
22 | CN(C)CCC=C1c2ccccc2COc2ccccc21 [Doxepin hydrochloride] | 1.38 | 1.22 | 1.29 | -0.0249 | 1.62 | 1.18
23 | O=C(O)Cc1ccccc1Nc1c(Cl)cccc1Cl [Diclofenac sodium] | -0.542 | -0.789 | -0.65 | -0.702 | -0.505 | -0.603
24 | Cn1c(=O)c2c(ncn2CC2OCCO2)n(C)c1=O [Doxofylline] | -0.341 | 0.313 | -0.207 | -0.159 | -0.416 | -0.528
